PubChem BioAssay
Activity calls are given as the source filed them.

What was measured:
[1] = system: PRMT1 (protein arginine N-methyltransferase 1); test: PRMT1 binders on small-molecule microarrays, primary screen, biochemical, small-molecule microarray, 635 nm fluorescence (AID 1088); conditions: small-molecule microarray binding, higher = more signal;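 further: binding of Prmt1 protein to compounds spotted on small-molecule microarray slides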
[2] = yeast growth modulation, basal conditions, primary screen, YJM789 clinical isolate, OD600, 24 h (AID 1089);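 further: growth of clinical yeast isolate S. cerevisiae YJM 789 seeded 1000 cells per well; test concentration not given here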; conditions: S. cerevisiae YJM789 growth, higher = more signal, called active from +8 up or from −8 down
[3] = fission yeast growth modulation, primary screen, strain 972, OD600, 24 h, no modulator (AID 1090);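 further: basal condition with compound alone and no growth modifier present; test concentration not given here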; conditions: S. pombe 972 growth, higher = more signal, called active from +8 up or from −8 down
[4] = S. cerevisiae growth modulation with rapamycin, primary screen, strain BY4716, OD600, 96 h (AID 1091); conditions: higher = more signal, called active from +8 up or from −8 down; further: test concentration not given here
[5] = biological target: Torsin-1A-interacting protein 2 (Homo sapiens) (UniProt Q8NFQ8); test: LULL1 binders on small-molecule microarray, primary screen, cell lysate, human LULL1 lysate, 635/667 nm fluorescence (AID 1092); conditions: hLULL1 lysate binding, 635 nm fluorescence, higher = more signal;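 further: probe is lysate of COS7 cells overexpressing human LULL1; score merges per-feature 667 nm fluorescence with signal-to-noise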
[6] = E. coli growth modulation, two-sided OD650, primary screen, E. coli filamentation project, strain DRC41, 24 h (AID 1093); conditions: OD650, 24 h, higher = more signal, called active from +8 up or from −8 down;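 further: MC1000 strain lacking acrAB efflux and sulA so SOS filamentation is blocked; test concentration not given here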
[7] = small-molecule microarray binders of probe aLefty2, primary screen, biochemical, biotinylated probe, 635/667 nm fluorescence (AID 1094); conditions: higher = more signal;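 further: score merges spot fluorescence near 667 nm with spot signal-to-noise ratio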
[8] = system: Noggin (protein binding on small-molecule microarray); test: Noggin binders on small-molecule microarray, primary screen, biochemical, 635/667 nm fluorescence (AID 1095); conditions: 635 nm fluorescence, higher = more signal;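 further: score merges 667 nm feature fluorescence with signal to noise over triplicate slides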
[9] = biological target: Neurogenic locus notch homolog protein 3 (Homo sapiens) (UniProt Q9UM47); test: NOTCH3 binders on small-molecule microarray, primary screen, biochemical, 635/667 nm fluorescence (AID 1096); conditions: NOTCH3 binding, 635 nm fluorescence, higher = more signal
[10] = small-molecule microarray binders of probe aEGFR, primary screen, biochemical, biotinylated probe, 635/667 nm fluorescence (AID 1097); conditions: higher = more signal;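 further: probe is a biotinylated anti-EGFR antibody binding compounds printed on slides; score combines fluorescence near 667 nm and signal to noise of each spot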
[11] = system: Plasmodium falciparum Sir2 (PF13_0152, Sir2A); test: pfSir2 binders on small-molecule microarrays, primary screen, biochemical, small-molecule microarray, 635 nm fluorescence (AID 1098); conditions: small-molecule microarray binding, fluorescence 635 nm; higher = more signal;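 further: score merges spot fluorescence intensity with its signal-to-noise ratio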
[12] = small-molecule microarray binders of probe aDKK1, primary screen, biochemical, biotinylated probe, 635/667 nm fluorescence (AID 1099); conditions: higher = more signal;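 further: score merges 667nm spot fluorescence with signal to noise across triplicate slides; reference of the scale not given here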
[13] = small-molecule microarray binders of probe aCHRDL2, primary screen, biochemical, biotinylated probe, 635/667 nm fluorescence (AID 1100); conditions: higher = more signal
[14] = splicing luciferase reporter signal modulators, primary screen, spliceosome inhibition project, cell-based, HEK293, splice +/- reporter (AID 1101); conditions: luminescence, 24 h, higher = more signal, called active from +8 up or from −8 down;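 further: HEK293 cells carrying a splicing-competent luciferase reporter gene; test concentration not given here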
[15] = biological target: Fibroblast growth factor 10 (Homo sapiens) (UniProt O15520); test: FGF10 binders on small-molecule microarrays, primary screen, biochemical, small-molecule microarray, 635 nm fluorescence (AID 1102); conditions: FGF10 binding, fluorescence 635 nm, higher = more signal
[16] = system: glycogen synthase kinase-3 (GSK3A per assay name; protocol says GSK3B); test: GSK3 binders on small-molecule microarrays, primary screen, biochemical, small-molecule microarray, 635 nm fluorescence, GSK3A (AID 1103); conditions: small-molecule microarray binding, fluorescence 635 nm; higher = more signal; further: the record names both GSK3A and GSK3B
[17] = biological target: Epidermal growth factor receptor (Homo sapiens) (UniProt P00533); test: EGFR binders on small-molecule microarrays, primary screen, biochemical, small-molecule microarray, 635 nm fluorescence (AID 1104); conditions: EGFR binding, higher = more signal;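 further: score merges 667 nm emission intensity with spot signal to noise over triplicate slides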
[18] = biological target: Follistatin-related protein 3 (Homo sapiens) (UniProt O95633); test: FSTL3 binders on small-molecule microarrays, primary screen, biochemical, small-molecule microarray, 635 nm fluorescence (AID 1105); conditions: FSTL3 binding, higher = more signal;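 further: score merges emission near 667 nm and signal to noise per printed spot across three slides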
[19] = biological target: Dickkopf-related protein 1 (Homo sapiens) (UniProt O94907); test: DKK1 binders on small-molecule microarrays, primary screen, biochemical, small-molecule microarray, 635 nm fluorescence scan (AID 1106); conditions: DKK1 binding, higher = more signal;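 further: score merges emission near 667 nm with signal to noise over three replicate slides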
[20] = system: Inhibin beta A chain (activin A); test: INHBA (activin A) binders on microarrays, primary screen, biochemical, small-molecule microarray, 635 nm fluorescence scan (AID 1107); conditions: small-molecule microarray binding, higher = more signal;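 further: mouse activin A protein probed at 4.33 µg/mL on printed slides; score merges bound-protein fluorescence near 667 nm with spot signal-to-noise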

Sequence of Epidermal growth factor receptor (Homo sapiens) (P00533 whole entry, looked up): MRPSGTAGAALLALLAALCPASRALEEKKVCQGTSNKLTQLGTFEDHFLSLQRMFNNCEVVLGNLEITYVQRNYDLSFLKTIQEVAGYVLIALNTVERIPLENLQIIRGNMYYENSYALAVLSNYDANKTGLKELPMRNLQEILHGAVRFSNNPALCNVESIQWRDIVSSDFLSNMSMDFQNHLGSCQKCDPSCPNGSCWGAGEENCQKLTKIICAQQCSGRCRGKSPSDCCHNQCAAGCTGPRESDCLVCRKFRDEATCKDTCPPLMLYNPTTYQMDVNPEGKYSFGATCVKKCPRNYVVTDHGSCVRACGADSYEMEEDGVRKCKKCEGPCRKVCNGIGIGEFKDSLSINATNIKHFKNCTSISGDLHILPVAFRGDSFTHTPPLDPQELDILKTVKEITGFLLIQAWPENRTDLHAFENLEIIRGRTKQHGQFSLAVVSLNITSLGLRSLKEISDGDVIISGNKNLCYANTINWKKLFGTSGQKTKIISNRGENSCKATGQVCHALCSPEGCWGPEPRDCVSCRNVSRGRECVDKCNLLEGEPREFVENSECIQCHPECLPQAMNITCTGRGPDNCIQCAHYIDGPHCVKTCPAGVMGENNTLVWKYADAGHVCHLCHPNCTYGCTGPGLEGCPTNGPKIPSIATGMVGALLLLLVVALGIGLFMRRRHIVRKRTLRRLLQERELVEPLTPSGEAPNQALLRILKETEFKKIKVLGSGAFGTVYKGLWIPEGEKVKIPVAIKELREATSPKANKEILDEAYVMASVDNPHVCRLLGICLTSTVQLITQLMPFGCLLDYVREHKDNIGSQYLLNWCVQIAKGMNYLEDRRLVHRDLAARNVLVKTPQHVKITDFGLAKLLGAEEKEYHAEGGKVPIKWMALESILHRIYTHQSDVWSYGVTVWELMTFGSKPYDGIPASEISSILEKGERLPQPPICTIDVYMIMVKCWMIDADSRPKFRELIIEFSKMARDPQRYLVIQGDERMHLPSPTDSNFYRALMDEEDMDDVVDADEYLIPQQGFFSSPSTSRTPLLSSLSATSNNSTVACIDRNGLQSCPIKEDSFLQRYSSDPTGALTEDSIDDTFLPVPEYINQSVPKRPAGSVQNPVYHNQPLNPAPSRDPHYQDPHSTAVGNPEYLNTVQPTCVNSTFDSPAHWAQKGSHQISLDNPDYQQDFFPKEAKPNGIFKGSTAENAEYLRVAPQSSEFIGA
Sequence of Dickkopf-related protein 1 (Homo sapiens) (O94907 whole entry, looked up): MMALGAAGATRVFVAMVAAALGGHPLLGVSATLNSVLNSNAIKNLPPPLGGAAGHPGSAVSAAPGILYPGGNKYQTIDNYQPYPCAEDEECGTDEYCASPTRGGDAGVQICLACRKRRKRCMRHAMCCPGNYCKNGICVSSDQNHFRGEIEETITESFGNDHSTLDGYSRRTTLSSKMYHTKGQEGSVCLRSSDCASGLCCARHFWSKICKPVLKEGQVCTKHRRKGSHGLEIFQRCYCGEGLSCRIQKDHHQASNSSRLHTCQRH
Sequence of Torsin-1A-interacting protein 2 (Homo sapiens) (Q8NFQ8 whole entry, looked up): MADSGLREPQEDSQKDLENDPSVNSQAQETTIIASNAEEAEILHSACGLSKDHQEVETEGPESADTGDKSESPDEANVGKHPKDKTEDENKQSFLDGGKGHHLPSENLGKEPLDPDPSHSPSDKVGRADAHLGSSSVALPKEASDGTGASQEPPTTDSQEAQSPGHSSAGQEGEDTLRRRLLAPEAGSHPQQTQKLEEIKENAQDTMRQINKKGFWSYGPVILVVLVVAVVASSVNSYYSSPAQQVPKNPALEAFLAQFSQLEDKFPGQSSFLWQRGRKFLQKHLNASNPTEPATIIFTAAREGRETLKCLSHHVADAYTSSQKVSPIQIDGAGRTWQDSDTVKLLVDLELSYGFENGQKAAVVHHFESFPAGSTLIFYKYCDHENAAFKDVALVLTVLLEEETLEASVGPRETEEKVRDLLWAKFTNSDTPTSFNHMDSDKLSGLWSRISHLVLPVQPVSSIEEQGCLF
Sequence of Follistatin-related protein 3 (Homo sapiens) (O95633 whole entry, looked up): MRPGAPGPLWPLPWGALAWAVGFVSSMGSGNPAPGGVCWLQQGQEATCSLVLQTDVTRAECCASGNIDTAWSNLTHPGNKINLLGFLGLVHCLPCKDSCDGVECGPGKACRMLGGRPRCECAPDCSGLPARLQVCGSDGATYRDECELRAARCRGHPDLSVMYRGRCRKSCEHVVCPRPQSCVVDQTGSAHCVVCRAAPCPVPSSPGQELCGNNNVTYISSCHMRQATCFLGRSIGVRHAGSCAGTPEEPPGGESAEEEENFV
Sequence of Neurogenic locus notch homolog protein 3 (Homo sapiens) (Q9UM47 whole entry, looked up): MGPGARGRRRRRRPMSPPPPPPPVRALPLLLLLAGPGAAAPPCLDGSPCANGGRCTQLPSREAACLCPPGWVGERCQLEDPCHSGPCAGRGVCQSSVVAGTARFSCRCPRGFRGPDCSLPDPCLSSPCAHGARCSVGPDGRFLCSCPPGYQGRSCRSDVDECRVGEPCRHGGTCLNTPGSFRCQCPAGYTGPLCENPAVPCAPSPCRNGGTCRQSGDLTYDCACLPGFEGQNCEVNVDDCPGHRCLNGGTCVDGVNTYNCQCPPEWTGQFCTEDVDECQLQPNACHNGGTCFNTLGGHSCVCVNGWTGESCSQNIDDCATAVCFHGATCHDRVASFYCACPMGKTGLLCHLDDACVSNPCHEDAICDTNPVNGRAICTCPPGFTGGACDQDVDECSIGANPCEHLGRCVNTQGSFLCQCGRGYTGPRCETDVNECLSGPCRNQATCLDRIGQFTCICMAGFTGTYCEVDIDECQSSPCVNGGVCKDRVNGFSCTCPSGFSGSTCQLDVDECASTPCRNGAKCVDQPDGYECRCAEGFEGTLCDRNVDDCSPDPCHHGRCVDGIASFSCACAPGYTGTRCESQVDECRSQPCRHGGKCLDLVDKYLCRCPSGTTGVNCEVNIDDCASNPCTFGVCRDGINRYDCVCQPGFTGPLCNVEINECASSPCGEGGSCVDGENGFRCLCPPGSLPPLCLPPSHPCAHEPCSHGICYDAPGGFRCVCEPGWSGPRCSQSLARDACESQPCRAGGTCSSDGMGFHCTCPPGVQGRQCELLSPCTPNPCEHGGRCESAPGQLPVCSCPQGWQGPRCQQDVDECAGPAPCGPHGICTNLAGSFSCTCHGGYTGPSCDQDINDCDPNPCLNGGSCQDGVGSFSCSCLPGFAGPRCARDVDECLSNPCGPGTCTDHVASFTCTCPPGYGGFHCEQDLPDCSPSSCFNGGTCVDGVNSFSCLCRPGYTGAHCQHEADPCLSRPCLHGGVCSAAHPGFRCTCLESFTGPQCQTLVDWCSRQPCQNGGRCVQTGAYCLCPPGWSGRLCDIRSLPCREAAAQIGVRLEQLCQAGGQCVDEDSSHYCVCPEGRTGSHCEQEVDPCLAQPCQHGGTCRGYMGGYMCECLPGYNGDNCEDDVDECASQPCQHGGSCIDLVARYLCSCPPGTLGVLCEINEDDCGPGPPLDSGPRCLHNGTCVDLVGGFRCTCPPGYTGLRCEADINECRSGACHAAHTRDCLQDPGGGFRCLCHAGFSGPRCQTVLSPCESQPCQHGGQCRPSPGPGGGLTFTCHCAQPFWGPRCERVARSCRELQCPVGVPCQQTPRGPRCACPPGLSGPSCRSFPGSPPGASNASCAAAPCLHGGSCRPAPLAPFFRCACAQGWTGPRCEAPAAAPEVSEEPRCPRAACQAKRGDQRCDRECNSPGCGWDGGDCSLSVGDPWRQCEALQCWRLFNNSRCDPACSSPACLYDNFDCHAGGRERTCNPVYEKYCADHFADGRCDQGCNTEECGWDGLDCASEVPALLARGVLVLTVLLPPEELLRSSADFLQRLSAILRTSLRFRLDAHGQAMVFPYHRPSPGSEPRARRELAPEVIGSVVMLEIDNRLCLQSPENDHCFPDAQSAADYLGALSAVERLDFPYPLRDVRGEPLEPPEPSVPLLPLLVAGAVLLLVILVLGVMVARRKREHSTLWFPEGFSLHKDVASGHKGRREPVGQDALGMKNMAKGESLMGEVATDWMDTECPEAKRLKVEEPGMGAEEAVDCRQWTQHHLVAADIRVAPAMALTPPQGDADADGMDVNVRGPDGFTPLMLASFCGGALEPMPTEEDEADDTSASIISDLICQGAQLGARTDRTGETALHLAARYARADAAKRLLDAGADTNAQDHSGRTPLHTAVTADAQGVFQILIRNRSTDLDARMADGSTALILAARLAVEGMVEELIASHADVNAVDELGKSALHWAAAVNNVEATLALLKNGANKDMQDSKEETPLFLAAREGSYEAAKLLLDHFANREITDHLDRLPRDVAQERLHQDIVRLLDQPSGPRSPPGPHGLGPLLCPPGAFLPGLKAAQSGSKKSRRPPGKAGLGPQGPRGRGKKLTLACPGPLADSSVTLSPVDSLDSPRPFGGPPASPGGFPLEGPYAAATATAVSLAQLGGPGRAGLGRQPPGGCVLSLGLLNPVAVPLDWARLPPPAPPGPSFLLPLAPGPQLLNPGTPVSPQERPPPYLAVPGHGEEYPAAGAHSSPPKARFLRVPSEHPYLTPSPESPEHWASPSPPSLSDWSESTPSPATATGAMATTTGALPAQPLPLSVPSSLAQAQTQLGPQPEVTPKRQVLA
Sequence of Fibroblast growth factor 10 (Homo sapiens) (O15520 whole entry, looked up): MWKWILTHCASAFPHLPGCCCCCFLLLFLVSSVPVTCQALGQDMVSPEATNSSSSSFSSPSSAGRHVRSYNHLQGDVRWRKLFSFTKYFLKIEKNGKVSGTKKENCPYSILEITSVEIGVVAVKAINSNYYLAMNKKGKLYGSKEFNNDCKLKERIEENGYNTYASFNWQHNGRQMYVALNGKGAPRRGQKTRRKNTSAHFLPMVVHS

Row | Structure (SMILES) | composite z-score [1] | z-score [2] | z-score [3] | z-score [4] | composite z-score [5] | z-score [6] | composite z-score [7] | composite z-score [8] | composite z-score [9] | composite z-score [10] | composite z-score [11] | composite z-score [12] | composite z-score [13] | z-score [14] | composite z-score [15] | composite z-score [16] | composite z-score [17] | composite z-score [18] | composite z-score [19] | composite z-score [20]
1 | COc1ccc(NN2C(C(O)c3ccc(I)cc3)C=CC3C(=O)N(C4CCCCC4)C(=O)C32)cc1 (stereo not given) | 1.55 | 0.147 (inactive) | 1.26 (inactive) | 0.801 (inactive) | 3.04 | -0.0155 (inactive) | 0.109 | 0.715 | 1.03 | 0.257 | 0.404 | 0.519 | 0.792 | 0.293 (inactive) | 1.33 | 1.31 | 0.479 | 1.46 | 0.0284 | 0.504
2 | CCOC(=O)C[C@H]1[C@H](OC(=O)c2cc3ccccc3oc2=O)[C@@H](NC(=O)CC(C)C)c2cc(OCCCO)ccc2N1C(=O)Cc1ccc(OC)cc1 | 1.14 | -0.238 (inactive) | -0.462 (inactive) | 0.052 (inactive) | 1.3 | -0.479 (inactive) | -0.165 | 0.322 | 0.924 | -0.0973 | 0.621 | -0.283 | -0.309 | -0.339 (inactive) | 0.942 | 0.523 | 0.145 | 0.91 | 0.481 | -0.0372
3 | CCCCC(O)C1C=CC2C(=O)N(c3ccccc3)C(=O)C2N1Nc1ccccc1 (stereo not given) | 0.24 | 0.102 (inactive) | -1.32 (inactive) | 1.77 (inactive) | 2.93 | -0.193 (inactive) | -0.0355 | -0.422 | 0.452 | -0.153 | 0.664 | 0.696 | 0.91 | 0.759 (inactive) | 0.564 | -0.501 | -0.633 | -0.293 | -0.699 | 1.16
4 | O=C1O[C@H](Cc2ccccc2)[C@@H]2[C@H]3C=CCCC=C3CN2[C@H]1Cc1ccc(O)cc1 | -1.14 | -0.055 (inactive) | -1.54 (inactive) | -0.621 (inactive) | -0.145 | 0.222 (inactive) | -0.0591 | -0.0371 | -0.268 | -0.0958 | 0.968 | -0.271 | -0.0179 | 0.192 (inactive) | -0.36 | -1.16 | -0.317 | -0.17 | -0.0128 | 0.991
5 | O=C1O[C@@H](c2ccccc2)[C@@H](c2ccccc2)N2[C@@H](c3ccc(OCCO)cc3)[C@]3(C(=O)Nc4ccc(C#CCCO)cc43)[C@@H](C(=O)O)[C@H]12 | 1.53 | 0.659 (inactive) | 0.799 (inactive) | -0.261 (inactive) | 2.68 | 0.543 (inactive) | 1.03 | 1.31 | 1.04 | 0.853 | 1.81 | 0.416 | 1.17 | 0.362 (inactive) | 1.41 | 0.746 | 0.702 | 0.988 | 0.151 | 1.34
